What all share (details): concentration: 10 µM; 24 h
Test [1] concerns HCC1569. Description: cell number relative to DMSO (% of DMSO); higher = more cells (less growth inhibition / toxicity). In outline:
(§1)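 H1.0 nuclear intensity or cell number is expressed as percent of the plate control, with the median of replicates taken. HCC1569 and TDF cells were treated with compounds at 10 µM for 24 h at 37 °C, in triplicate, then fixed and immunostained for H1.0 with DAPI as a nuclear stain. HCC1569 values were smoothed to correct for positional effects.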

Test [2] has as its system TDF. The description is as above. A digest of the protocol: as §1
The subject of test [3] is TDF. The experiment in a line: H1.0 immunofluorescence intensity relative to DMSO (% of DMSO); higher = stronger H1.0 induction, active = 120 or more. A digest of the protocol: as §1
Test [4] concerns HCC1569. The experiment in a line: H1.0 immunofluorescence intensity relative to DMSO (% of DMSO); higher = stronger H1.0 induction, active = 140 or more. A digest of the protocol:
as §1

± gives the standard deviation of the averaged measurements.
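Throughout, for H1.0 immunofluorescence intensity relative to DMSO: TDF is a line of transformed human dermal fibroblasts of mesenchymal origin.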
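Throughout, for cell number relative to DMSO: TDF denotes transformed human dermal fibroblasts of mesenchymal origin.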

With `CN(CC=CC#CC(C)(C)C)Cc1cccc2ccccc12.Cl`, the cell number in the test with HCC1569 [1] stood at 96.4; in the test on TDF [2], 105. Besides, the H1.0 immunofluorescence intensity in the test on TDF [3] is 101 (inactive); with HCC1569 [4], 98.4 (inactive).

Turning to `COc1ccc(S(=O)(=O)Nc2nc(-c3cccc([N+](=O)[O-])c3)cs2)cc1OC`, the cell number in the test on HCC1569 [1] stood at 102; with TDF [2], 92.4. The H1.0 immunofluorescence intensity with TDF [3] is 102 (inactive); in the test with HCC1569 [4] it was 97.7 (inactive).

In the case of `CC1=NC(=NNc2ccc(S(=O)(=O)[O-])cc2S(=O)(=O)[O-])C(COP(=O)([O-])[O-])=C(C=O)C1=O.[Na+].[Na+].[Na+].[Na+]`, the cell number with HCC1569 [1] came to 102; with TDF [2], 103. Further, the values for the H1.0 immunofluorescence intensity with TDF [3] and in the test on HCC1569 [4] were 90.1 (inactive) and 97.3 (inactive), respectively.

Turning to `COc1cc2c(c(OC)c1OC)-c1ccc(OC)c(=O)cc1C(NC=O)CC2` (centres undefined) [N-Formyl-Deacetylcolchicine], the cell number was 98.9 with HCC1569 [1] and 92.9 with TDF [2]. The figures for the H1.0 immunofluorescence intensity in the test with TDF [3] and in the test on HCC1569 [4] were 91.7 (inactive) and 81.9 (inactive), respectively.

On to `CS(=O)(=O)O.CSc1ccc2c(c1)C(N1CCN(C)CC1)Cc1ccccc1S2` (centres undefined) [Methiothepin mesylate], for which the results for the cell number in the test on HCC1569 [1] and with TDF [2] were 91.1 and 102, respectively. Besides, the H1.0 immunofluorescence intensity is 111 (inactive) in the test with TDF [3] and 128 (inactive) in the test on HCC1569 [4].

Regarding `CCCCCCCCCCC1=C(C)C(=O)C(OC)=C(OC)C1=O` [Decylubiquinone], the cell number with HCC1569 [1] worked out at 101; in the test with TDF [2] it was 89.2. The values for the H1.0 immunofluorescence intensity in the test on TDF [3] and in the test with HCC1569 [4] were 94.8 (inactive) and 91.8 (inactive), respectively.

As to `CC(=O)OC1CCC2(C)C(C1)C(OC(C)=O)CC1C2CC2C3CN4CC(C)CCC4C(C)C3CCC21O` (centres undefined) [Diacetylkorseveriline], the cell number in the test with HCC1569 [1] amounted to 101; with TDF [2], 109. The values for the H1.0 immunofluorescence intensity with TDF [3] and in the test with HCC1569 [4] were 96.2 (inactive) and 95.1 (inactive), respectively.

Consider `CC(N)=NCCCC[C@H](N)C(=O)O.Cl` [L-N6-(1-Iminoethyl)lysine hydrochloride], for which the cell number in the test with HCC1569 [1] worked out at 103; in the test on TDF [2], 109. Further, the H1.0 immunofluorescence intensity in the test on TDF [3] was 84.8 (inactive); in the test on HCC1569 [4], 91.6 (inactive).

`COC1C=COC2(C)Oc3c(C)c(O)c4c(c3C2=O)C(=O)C(=CNN2CCN(C)CC2)C(=C4O)NC(=O)C(C)=CC=CC(C)C(O)C(C)C(O)C(C)C(OC(C)=O)C1C` (centres undefined) [Rifampicin]: the values for the cell number with HCC1569 [1] and in the test with TDF [2] were 104.2 ± 0.92 and 106 ± 1.9, respectively. For the same molecule, the H1.0 immunofluorescence intensity in the test with TDF [3] is 94.5 (inactive); with HCC1569 [4] it was 103 (inactive).

With `COc1ccc(C2OCC3C(c4ccc(OC)c(OC)c4)OCC23)cc1OC` (centres undefined) [Eudesmine], the cell number was determined as 102 with HCC1569 [1] and 104 with TDF [2]. For the same molecule, the figures for the H1.0 immunofluorescence intensity with TDF [3] and with HCC1569 [4] were 97.6 (inactive) and 107 (inactive), respectively.

As to `OCC1OC(OC2OC=CC3C(O)C4OC4(CO)C23)C(O)C(O)C1O` (centres undefined) [Catalpol], the cell number turned out to be 105 in the test on HCC1569 [1] and 106 with TDF [2]. In addition, the results for the H1.0 immunofluorescence intensity with TDF [3] and with HCC1569 [4] were 96.6 (inactive) and 89.4 (inactive), respectively.

On to `O=C(c1ccc(Cl)c(S(=O)(=O)NCC2CCCO2)c1)N1CCN(c2ncccn2)CC1` (centres undefined) [Adenosine Kinase Inhibitor], for which the cell number in the test on HCC1569 [1] stood at 86.3; in the test with TDF [2], 103. In addition, the H1.0 immunofluorescence intensity with TDF [3] was 89.5 (inactive); in the test on HCC1569 [4] it was 116 (inactive).

For the molecule `CCCCCCCCCCCC=CCCCCC(=O)O` [6(Z)-Octadecenoic acid], the results for the cell number in the test on HCC1569 [1] and in the test with TDF [2] were 100 and 99.9, respectively. In addition, the H1.0 immunofluorescence intensity in the test on TDF [3] was 101 (inactive); with HCC1569 [4] it was 97.5 (inactive).

Regarding `Cl.NOCC(=O)O.NOCC(=O)O` [O-(Carboxymethyl)hydroxylamine hemihydrochloride], the values for the cell number in the test on HCC1569 [1] and with TDF [2] were 107 and 97.9, respectively. In addition, the H1.0 immunofluorescence intensity is 99.1 (inactive) in the test with TDF [3] and 105 (inactive) with HCC1569 [4].

In the case of `CC1OC(OC2C(O)CC(OC3C(O)CC(OC4CCC5(C)C(CCC6C5CCC5(C)C(C7=CC(=O)OC7)CCC65O)C4)OC3C)OC2C)CC(O)C1O` (centres undefined) [Digitoxin], the figures for the cell number in the test on HCC1569 [1] and with TDF [2] were 58.4 and 48.4, respectively. Further, the H1.0 immunofluorescence intensity is 127 (active) with TDF [3] and 121 (inactive) with HCC1569 [4].

`Cc1nc(-c2ccccc2)c(-c2ccncc2)o1`: the cell number in the test on HCC1569 [1] stood at 99.2; in the test on TDF [2], 116. Also, the H1.0 immunofluorescence intensity in the test with TDF [3] was 94.1 (inactive); in the test on HCC1569 [4] it was 103 (inactive).

On to `COc1ccccc1N1CCN(CCN(C(=O)c2ccc(F)cc2)c2ccccn2)CC1.Cl.Cl` [p-MPPF dihydrochloride], for which the cell number stood at 99.7 with HCC1569 [1] and 109 with TDF [2]. Moreover, the H1.0 immunofluorescence intensity with TDF [3] is 89.7 (inactive); with HCC1569 [4], 87.2 (inactive).

For `CCCCOC(=O)NC(=O)C1c2ccccc2Oc2ccccc21` [butyl 9H-xanthen-9-ylcarbonylcarbamate], the cell number in the test on HCC1569 [1] was found to be 102; in the test with TDF [2], 106. For the same molecule, the H1.0 immunofluorescence intensity in the test on TDF [3] is 90.1 (inactive); in the test with HCC1569 [4], 107 (inactive).

Take `CCN(CC)Cc1ccc(C(=O)N(CCc2ccccc2OC)[C@@H]2CCNC2)cc1.Cl.Cl`: the cell number was found to be 98.5 with HCC1569 [1] and 95.9 in the test with TDF [2]. The H1.0 immunofluorescence intensity in the test on TDF [3] was 100 (inactive); with HCC1569 [4], 115 (inactive).

For the molecule `CCC1(O)CC2CN(CCc3c([nH]c4ccccc34)C(C(=O)OC)(c3cc4c(cc3OC)N(C)C3C(O)(C(=O)OC)C(OC(C)=O)C5(CC)C=CCN6CCC43C65)C2)C1` (centres undefined) [Vinblastine], the values for the cell number with HCC1569 [1] and in the test with TDF [2] were 53.6 and 9.51, respectively. The H1.0 immunofluorescence intensity in the test on TDF [3] is 161 (active); in the test with HCC1569 [4], 164 (active).

`CC(C)c1ccc2oc3nc(N)c(C(=O)O)cc3c(=O)c2c1`: the cell number in the test on HCC1569 [1] stood at 104; in the test on TDF [2] it was 109. Moreover, the H1.0 immunofluorescence intensity is 97.3 (inactive) in the test on TDF [3] and 92.5 (inactive) in the test with HCC1569 [4].
